These results are taken from PubChem BioAssay (Tox21).

Inconclusive results are not listed. A call without a number means that no potency is given here. Active and inactive are the calls of the source. Calls come from the whole dose curve; as a rule, active = well fitted inhibition curve with a large enough effect in the repeat runs; inconclusive = weak or mixed curves; inactive = no such curve, though single readings can be large or run the other way.
Potency is the fitted concentration of half-maximal effect.

This assay is described as follows: qHTS assay to identify small molecule antagonists of the thyroid receptor (TR) signaling pathway (AID 743065). Note: nearly all actives have a fitted effect of over 55% in size. Conditions: GH3.TRE-Luc, T3-stimulated luciferase inhibition, 23.5 h; series mostly up to 70.3 µM. The text has this: U.S. Tox21 Program National Center for Advancing Translational Sciences [NCATS] NIH Chemical Genomics Center [NCGC] U.S. Environmental Protection Agency [EPA] National Institutes of Environmental Health Sciences [NIEHS] National Toxicology Program [NTP] U.S. Food and Drug Administration [FDA] Tox21 Assay Overview: Thyroid receptor (TR), a nuclear hormone receptor, plays an important role in development, proliferation, differentiation, metabolism, brain function, and cardiovascular system. […] To profile the Tox21 10K compound library in TR signaling, a cell-based GH3-TRE-Luc assay (GH3.TRE-Luc cell line, developed by the laboratory of Dr. Albertinka J. Murk, Wageningen University) was used to measure the inhibition of TR. GH3 (rat pituitary tumor) cells stably expressing a TR activity sensor consisting of two TR response elements and a luciferase reporter gene.
Tox21 Assay Protocol Summary: GH3.TRE-Luc cells were dispensed at 1500 cells/4 uL/well into 1536-well white solid bottom plates using a Multidrop Combi dispenser (Thermo Fisher Scientific Inc., Waltham, MA). After the assay plates were incubated at 37 C for 4 hours, 23 nL of library compound or DMSO controls was transferred to the assay plates by a pintool station (Kalypsys, San Diego, CA), followed by addition of 1 ul of T3 (1 nM, final concentration in the wells) to stimulate TR transactivation. The assay plates were incubated at 37 C for 23.5 h, and then 1 uL of CellTiter-Fluor reagent (Promega, Madision, WI) of measuring cytotoxicity was added to each well using a Bioraptr Flying Reagent Dispenser (FRD) workstation (Beckman Coulter, Indianapolis, IN, USA). The plates were incubated at 37 C and 5% CO2 for additional 30 min, and fluorescence intensity was measured by a ViewLux plate reader (PerkinElmer, Shelton, CT). For measuring luciferase reporter gene activity, 4 uL of ONE-Glo Luciferase Assay reagent (Promega) was added to each well using a Bioraptr FRD (Beckman Coulter), followed by 30 min incubation at room temperature. The luminescence intensity of plates was recorded by a ViewLux plate reader (PerkinElmer, Shelton, CT).
A general note: qHTS replaces the single test concentration by a dilution series.
Turning to `CO[Si](C)(OC)OC`, the Potency result was “inactive”.
On to `CCNC(=O)N1CCN(CCCC(c2ccc(F)cc2)c2ccc(F)cc2)CC1`, for which the Potency was 21.1 µM (active).
Next, `O=C(O)c1cccnc1C(=O)O`: “inactive”; `O=C1NCCN1`: “inactive”; `OC/C(Br)=C(\Br)CO`: “inactive”.
Next, `CC1(C)O[C@@H]2C[C@H]3[C@@H]4CCC5=CC(=O)C=C[C@]5(C)[C@H]4[C@@H](O)C[C@]3(C)[C@]2(C(=O)CO)O1`: “inactive”; `CC(=O)Nc1ccc(N)cc1`: “inactive”; `CCCOCCOCCO`: “inactive”.
Next, `O=C1OCCN1/N=C/c1ccc([N+](=O)[O-])o1`: “inactive”; `COC(OC)(C(=O)c1ccccc1)c1ccccc1`: “inactive”.
As for `CO[C@H]1C=CO[C@@]2(C)Oc3c(C)c(O)c4c(O)c(c5c(c4c3C2=O)=NC2(CCN(CC(C)C)CC2)N=5)NC(=O)/C(C)=C\C=C/[C@H](C)[C@H](O)[C@@H](C)[C@@H](O)[C@@H](C)[C@H](OC(C)=O)[C@@H]1C`, the Potency is 29.8 µM (active).
The same measure for `CCCCOC(=O)CCS`: “inactive”.
Next, `Cc1ccc(S(=O)(=O)NC2CCCCC2)cc1`: “inactive”; `Cc1cnc(C)c(C)n1`: “inactive”.
Regarding `CCCCN(CCCC)CCCOC(=O)c1ccc(N)cc1`, the Potency result is “inactive”.
Next, `CCCCCCCC/C=C\CCCCCCCC(=O)OC(CO)CO`: “inactive”.
Turning to `NC(=O)N(O)[C@@H]1C=C[C@H](Oc2cccc(Oc3ccc(F)cc3)c2)C1`, the Potency is 68.6 µM (active).
Next, `Nc1ccc(S(=O)(=O)O)cc1`: “inactive”; `CC1=C(C=O)C(C)(C)CCC1`: “inactive”.
Next, `CC(=O)Oc1ccc2c(c1)CC[C@@H]1[C@@H]2CC[C@]2(C)[C@@H](O)CC[C@@H]12`: 26.6 µM (active).
For the compound `CCOC(=O)CC(=O)C(=O)OCC`, the Potency entry was “inactive”.
Next, `CC(CCO)CCc1ccccc1` (stereo not given): “inactive”; `Oc1cc(O)c(Cl)cc1Cl`: “inactive”.
`COCc1c(C(C)C)nc(C(C)C)c(/C=C/[C@@H](O)C[C@@H](O)CC(=O)O)c1-c1ccc(F)cc1`: the Potency is 11.9 µM (active).
Next, `CC1=CC(O)CC(C)(C)C1` (stereo not given): “inactive”; `CN1CCN(CCCN2c3ccccc3Sc3ccc(S(=O)(=O)N(C)C)cc32)CC1`: 11.4 µM (active); `C/C=C/C=C/CCCCCCCO`: 61.1 µM (active).
Next, `Nc1ccc(S(=O)(=O)O)c(N)c1`: “inactive”; `Fc1c(F)c(F)c(Br)c(F)c1F`: “inactive”; `CC(=O)Nc1ccccc1C`: “inactive”.
With `CCOC(=O)/C=C/C(=O)O`, the Potency result is “inactive”.
On to `CC(=O)OCC(=O)[C@H]1CC[C@H]2[C@@H]3CCC4=CC(=O)CC[C@]4(C)[C@H]3CC[C@]12C`, for which the Potency is 13.3 µM (active).
As for `Cc1cc(O)c(C(C)C)cc1Cl`, the Potency result is “inactive”.
The same measure for `COc1cc2[nH]c(=O)[nH]c(=O)c2cc1OC`: “inactive”; for `O=C(O)C(Cc1cc(I)c(O)c(I)c1)c1ccccc1` (stereo not given): “inactive”; for `O=C(CCCCCCCCC#CI)Oc1ccccc1`: 13.3 µM (active).
The same measure for `CC1CN(c2cc3c(cc2F)c(=O)c(C(=O)O)cn3-c2ccc(F)cc2F)CCN1` (stereo not given): “inactive”; for `O=C(O)c1cccc(O)c1`: “inactive”.
As to `COC(=O)[C@@H]1CC2=CC(=O)CC[C@]2(C)[C@@]23O[C@@H]2C[C@@]2(C)[C@@H](CC[C@@]24CCC(=O)O4)[C@H]13`, the Potency entry is “inactive”.
On to `OCCSc1ccccc1`, for which the Potency entry was “inactive”.
